In the library only some 2.2% were active in any assay of this set; here they are far more common.
FUS suppressor: suppressors of FUS proteinopathy in yeast | S. cerevisiae FUS-expressing, growth rescue, OD600, 24 h | Potency, µM (highest dose often 76.6 µM), actives largely listed as activators | actives 0.24% (n = 390,000) | AID 1347120;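 also: plate controls were DMSO vehicle for no effect and reference control for full effect; nearly all actives have a fitted effect of over 55% in size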
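Read-out: OD at 600 nm after 24hr at 30C, reporting rescue of FUS-induced yeast toxicity. Cells at OD 0.005 in galactose (2%) minimal medium; compounds tested in a dilution series; CP55940 titration from 92uM final as control.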
Abeta yeast res: compounds reversing amyloid beta toxicity in yeast | actives 0.063% (n = 410,000) | Potency, µM (highest dose often 46.1 µM), most hits filed as activators | AID 1347071 | yeast expressing A-beta42, growth rescue, OD600, 48 h; response scale: 0% DMSO, 100% iron-clioquinol control; also: nearly all actives have a fitted effect of over 55% in size
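Yeast A-beta toxicity model in growth medium with pinned compounds, 48 h at 30 C; growth read as absorbance at 600 nm. Normalized to FeCl3/clioquinol equimolar mix (positive) and DMSO (negative).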
aSyn yeast inh: inhibitors of alpha-synuclein toxicity in yeast; Yeast expressing alpha-synuclein, growth rescue, BacTiter-Glo, 24 h; Potency, µM (highest dose often 46.1 µM), without a hit: at the top dose growth rescue (activation), hits mostly activators; actives 0.14% (n = 370,000); AID 652106; also: % of control where 0% means no effect; nearly all actives have a fitted effect of over 65% in size
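Galactose-induced alpha-syn yeast (OD600=0.02, raffinose-pregrown) + pinned cpd, 24 hr, 30 deg C; growth by BacTiter-Glo luminescence. Growth restoration scores as activation.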
Mito fusion act: inhibitors of mitochondrial division or activators of mitochondrial fusion. Potency, µM (doses to about 46.1 µM), for the others: at the highest dose growth rescue (activation), hits mostly activators. AID 485298. S. cerevisiae fusion-defective mutant growth rescue, CellTiterGlo 48 h. actives 0.23% (n = 320,000); also: % of control where 0% means no effect; nearly all actives have a fitted effect of over 45% in size
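Read-out: ATP-based luminescence (CellTiterGlo, 10 min ambient) reporting growth of fusion-defective ts yeast after 48 hours at 37C on glycerol/ethanol YPEG medium in the presence of compound.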
TDP43 rescue: rescues yeast growth from TDP-43 toxicity; TDP-43 expressing yeast growth rescue, BacTiter-Glo, 24 h; actives 1.8% (n = 410,000); Potency, µM (highest dose often 46.1 µM), inactives show at the top dose growth rescue (activation), actives largely listed as activators; also: % of control where 0% means no effect; nearly all actives have a fitted effect of over 50% in size
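Cell-based yeast growth screen: TDP-43 expression induced in galactose, inoculum OD600=0.02 after raffinose pregrowth to mid-log. Read-out BacTiter-Glo luminescence at 24 hr, 30 deg C; inhibition of toxicity seen as signal increase.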
Active calls of the source: *; i = inactive; u = inconclusive; x = not tested or not shown; ! = not active in a repeat; [ ] = another dose, or the depositor's remark. Calls follow the shape of the dose curve; as a rule, active = well fitted curve in the direction sought with a large enough effect; inconclusive = small, poorly fitted or top-dose-only effect, or another doubt; inactive = no such curve, though single readings can be large; an effect the other way counts as inactive or inconclusive. Potency is read from the fitted curve at half-maximal effect.

SMILES | FUS suppressor | Abeta yeast res | aSyn yeast inh | Mito fusion act | TDP43 rescue
COc1ccc(CC(=O)NC2CCCc3ccccc32)cc1 (stereo not drawn) | i | i | -1% | 3% | 18µM*
COc1ccc(Br)c(C(=O)OCC(=O)NC2CCCCCC2)c1 | i | i | 16% | 23% | 22µM*
CC1(C)N=C(SCC(=O)Nc2ccc(Cl)cc2)C(c2ccc(Cl)cc2)=N1 | i | i | -10% | 0% | 35µM*
O=C(CN1C(=O)COc2ccc(S(=O)(=O)N3CCCC3)cc21)NCCc1ccc(Cl)cc1 | i | i | x | x | -4%
COc1ccc(NC(=O)c2cc(-c3cc(F)ccc3OC)n[nH]2)c(OC)c1 | i | i | -17% | x | 20µM*
O=C(Cn1ncc2c([nH]c3ccccc32)c1=O)Nc1cc(F)ccc1F | i | i | x | x | 22%
Cc1ccc2c(c1)c(C)c(C)n2CC(O)Cn1nc(C)cc1C (stereo not drawn) | i | u | 12% | -3% | u
COCc1cc(C)nc2sc(C(=O)N3CCCCC3)c(N)c12 | i | i | -5% | -1% | -35%
CC(C)c1ccc(S(=O)(=O)Nc2ccc(SC(F)F)cc2)cc1 | x | i | -33% | -25% | -92%
COc1ccc(-c2cn3c(n2)sc2cc(C(=O)Nc4cc(Cl)ccc4C)ccc23)cc1 | i | i | x | x | 14%
N#Cc1c(NC(=O)C2CC2)sc2c1CCCCC2 | i | i | -6% | 16µM* | 0%
COc1cccc(C(=O)Nc2ccc(-n3nncc3-c3ccccc3)cc2)c1 | u | i | x | 1% | 35µM*
CC(C)(C)C(=O)Nc1ccc(C(=O)N/N=C/c2ccccc2OC(=O)c2ccccc2)cc1 | u | i | 3% | -3% | 3%
Cc1cc(Oc2ccc(Cl)cc2Cl)nc(C#N)n1 | x | x | 3% | x | x
O=C(COC(=O)/C=C/c1ccco1)NCCc1ccccc1 | i | i | 3% | 6% | 16µM*
CC(C)CC(=O)O/N=C1\C(=O)N(c2ccccc2)c2ccccc21 | i | i | 1% | 2% | -14%
CC(CCc1ccccc1)NC(=O)c1cc2sccc2n1C (stereo not drawn) | i | i | 9% | 18% | 8%
O=C(Nc1ccc(N2CCOCC2)cc1)C1CCN(C(=O)OCc2ccccc2)CC1 | i | i | -2% | 2% | 7%
CCN(CC)C1=N/C(=C\c2ccc(OC)cc2)C(=O)N1c1ccccc1 | i | i | 9% | 28% | 22µM*
CCS(=O)(=O)N1CCCC(C(=O)NCCOC)C1 (stereo not drawn) | i | i | -5% | x | -1%
CC1(Cc2ccc(F)cc2)C(=O)Nc2c(Cl)ccc(Cl)c21 (stereo not drawn) | i | i | 11µM* | x | 26%
O=C1CC(c2cc(F)ccc2F)c2cc3c(cc2N1)CCC3 (stereo not drawn) | i | i | u | 7.1µM* | -23%
CCN(CC)CCSc1nnc2c3cc(F)ccc3n(C)c2n1 | i | i | x | x | -15%
CC(O)(c1ccccc1)c1nc(-c2cccc(C#N)c2)cs1 (stereo not drawn) | i | u | -1% | x | 20µM*
CC(C)c1nc2scc(-c3ccc(Cl)cc3)c2c(=O)n1N | i | i | 14% | 11% | 14µM*
SMILES | FUS suppressor | Abeta yeast res | aSyn yeast inh | Mito fusion act | TDP43 rescue
Cc1cc(-c2ccccc2)nc2cc(C(=O)Nc3cc(C(F)(F)F)ccc3Cl)nn12 | i | i | x | x | 8%
Cc1ccc(-c2nc3cccnc3s2)cc1NS(=O)(=O)c1cccs1 | i | i | -13% | u | 11µM*
CCOC(=O)/C(=C\c1cccnc1)C(=O)c1cc(C(C)=O)c(Nc2ccccc2)s1 | x | i | -21% | 3% | 3.2µM*
Cc1oc(-c2ccccc2F)nc1CSCC(=O)N1CCN(c2ccccc2)CC1 | i | i | x | x | 32µM*
O=C(NCCSc1c[nH]c2ccccc12)c1ccccc1Cl | i | i | x | x | 35µM*
CCC(NC(=O)CCc1c(C)c2cc3c(C)c(C)oc3cc2oc1=O)C(=O)N[C@@H](Cc1ccccc1)C(=O)O (stereo partly drawn) | 28µM* | i | 5% | -3% | 0%

From PubChem BioAssay
